The list is not random: actives were taken first. Their share in the collection is about 3%.
TR SRC2 fluor cs: Total Fluorescence Counterscreen for Inhibitors of the Interaction of Thyroid Hormone Receptor and Steroid Receptor Coregulator 2; 0.29% of 280,000 active; TRb/SRC2 Texas Red total fluorescence interference; Potency, µM (series often up to 106 µM), without a hit: at the top dose fluorescence change, negative = quenching; active = well fitted curve in either direction with a large enough effect; inconclusive = small, poorly fitted or top-dose-only effect
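Human TRβ ligand-binding domain (0.6 uM) and Texas Red SRC2 peptide (20 nM) in Tris buffer with 1 uM T3 and 5% DMSO were incubated with pinned compound for 5 hr at ambient temperature. Total fluorescence was computed as S + 2P (555/632 nm).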
TRb-SRC2 inh: qHTS for Inhibitors of the Interaction of Thyroid Hormone Receptor and Steroid Receptor Coregulator 2. TRbeta-SRC2 peptide binding, fluorescence polarization; receptor liganded with 1 µM T3. Potency, µM (doses to about 106 µM), inactives show at the highest dose activity change, negative = inhibition, hits mostly inhibitors. 0.065% of 280,000 active;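 also: plate controls were bound peptide for no effect and peptide without receptor for full effect; nearly all actives have a fitted effect of over 50% in size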
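Assay buffer: 20 mM Tris-HCl, 100 mM NaCl, 10% glycerol, 1 mM EDTA, 0.01% NP-40, 1 mM DTT, 1 uM T3, 5% DMSO; TRb LBD 0.6 uM, Texas Red SRC2 20 nM; FP after 5 hr.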
Tau FP inhib: qHTS for Inhibitors of Tau Fibril Formation, Fluorescence Polarization; Microtubule-associated protein tau (Homo sapiens), P10636; K18 P301L tau heparin fibrillization, Alexa594 FP, 6 h; Potency, µM (series often up to 57.7 µM), for inactives: at the top dose activity, negative = inhibition, hits mostly inhibitors; 0.39% of 280,000 active; AID 1468, 2008; also: nearly all actives have a fitted effect of over 55% in size
Target sequence (P10636 561-689 P618L limits assumed): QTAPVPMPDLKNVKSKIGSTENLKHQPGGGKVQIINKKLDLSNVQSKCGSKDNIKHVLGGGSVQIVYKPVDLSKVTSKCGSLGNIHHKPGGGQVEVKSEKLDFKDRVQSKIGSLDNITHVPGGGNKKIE
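Steps: dispense K18 P301L tau (15 uM plus 0.24 uM Alexa 594 tracer, final) in pH 7 sodium acetate; add compound; add heparin (20 uM final); incubate 6 hr, 37 C; add ThT (30 uM final); after 1 hr ambient, read FP.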
Tau fluor cs: Counterscreen qHTS for Inhibitors of Tau Fibril Formation, Fluorescence Polarization; 0.93% of 280,000 active; tau K18 P301L Alexa594 fluorescence, heparin fibrillization; Potency, µM (top dose mostly 57.7 µM), for inactives: at the top dose activity change, negative = decrease; also: nearly all actives have a fitted effect of over 55% in size
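Human tau K18 P301L (15 uM unlabeled, 0.24 uM Alexa 594-labeled) in 100 mM sodium acetate pH 7 with 20 uM heparin, 6 hr at 37 C. ThT 30 uM added, 1 hr ambient; Alexa 594 FP and total fluorescence read at 555/632 nm.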
Tau fibril ThT: qHTS for Inhibitors of Tau Fibril Formation, Thioflavin T Binding; Microtubule-associated protein tau (Homo sapiens), P10636; recombinant tau K18 P301L, heparin-induced fibrillization, ThT fluorescence; Potency, µM (titrated, usually from 57.4 µM), for inactives: at the highest dose activity, negative = inhibition, actives largely listed as inhibitors; 2.1% of 270,000 active; also: nearly all actives have a fitted effect of over 55% in size
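Using a mix of unlabeled (15 uM) and Alexa 594-labeled (0.24 uM) tau K18 P301L, heparin-triggered fibrillization over 6 hr at 37 C was scored by ThT fluorescence.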
The depositor's hits bear a star; u = inconclusive; x = not tested or not shown; [ ] = another dose, or the depositor's remark. Unless noted, calls follow the shape of the dose curve; as a rule, active = well fitted curve in the direction sought with a large enough effect; inconclusive = small, poorly fitted or top-dose-only effect, or another doubt; inactive = no such curve, though single readings can be large; an effect the other way counts as inactive or inconclusive. Unless noted, % is scaled to controls: 0 for no effect and ±100 for the full control effect; potency is read from the fitted curve at half-maximal effect.

SMILES | TR SRC2 fluor cs | TRb-SRC2 inh | Tau FP inhib | Tau fluor cs | Tau fibril ThT
O=C(Nc1ccccc1)Nc1ccc(Cl)c([N+](=O)[O-])c1 | 0.7% | -7.0% | u | 11.2µM*[quencher] | u
COc1ccc(Cl)cc1NC(=O)CSc1nnc2[nH]c(=O)cc(C)n12 | 0.7% | -2.1% | -6.1% | -7.5% | -4.2%
Oc1[nH]c2ccccc2c1C=Nc1ccc2c(c1)OCO2 | -8.5% | 1.6% | 12.4% | u | 7.94µM*
CN(C)c1ccc(N=Nc2ccccc2C(=O)OCC(=O)N2CCCC2)cc1 | -1.7% | -1.7% | 5.9% | -23.7% | 12.6µM*
O=C(/C=C/c1cccs1)c1ccc(NC(=O)c2cccc(Br)c2)cc1 | -2.3% | 2.3% | u | u | 7.08µM*
O=C(CCCCn1c(=O)c2ccccc2n(Cc2ccc(Cl)cc2)c1=O)NCc1ccccc1Cl | -22.9% | 4.0% | 9.3% | -2.0% | 1.7%
O=C(NCc1ccco1)c1ccc2nc3sc4c(c3c(=O)n2c1)CCCC4 | -4.2% | -5.5% | 22.4µM* | -22.0% | 14.1µM*
O=C(O)CCCCCCCCCCC(=O)O | 0.9%[201 µM] | 6.5%[201 µM] | x | x | x
CCOc1ccccc1CNc1ccc(O)cc1 | u | 28.2µM* | 8.91µM* | u | 7.08µM*
COc1cc(/C=c2\s/c(=C(/C#N)C(=O)N3CCCC3)n(-c3ccccc3)c2=O)ccc1O | 1.4% | -6.9% | 1.5% | -6.6% | u
CCOC(=O)c1c(C)[nH]c(N=Nc2ccccc2)c1C | -1.6% | 8.5% | u | u | 7.94µM*
COc1ccc(-n2c(C)c3c(OC)cccc(=O)c3c2C)cc1 | 3.8% | 7.7% | u | -22.7% | 17.8µM*
Nc1ccc(S(=O)(=O)Nc2cccc3cccnc23)cc1 | -0.3% | 0.5% | x | x | x
Cc1c(C(=O)N(Cc2ccc(N(C)C)cc2)CC2CCCO2)oc2ccc(Cl)cc12 (stereo unspecified) | 0.0% | -3.3% | 8.0% | -17.0% | -10.5%
Cc1ccccc1NC(=O)CSc1nnc(-c2ccco2)c(-c2ccco2)n1 | -3.3% | -27.2% | 8.91µM* | u | 7.94µM*
O=C(C1=C(c2ccccc2)C(=O)c2ccccc2C1=O)c1ccccc1 | 4.3% | -2.3% | 4.5% | -0.4% | -0.6%
COc1ccc(C)cc1NC(=O)C(=O)NCCc1sc(-c2ccc(Cl)cc2)nc1C | -14.8% | -0.5% | -1.1% | -8.4% | u
Cc1cc(C(=O)O)ccc1N/C=C1\CCCC(C)C1=O (stereo unspecified) | -1.0% | 7.1% | 1.6% | -4.6% | -14.6%
Cc1ccc(-c2nnc(Nc3cccc(Br)c3)c3ccccc23)cc1S(=O)(=O)N1CCCCC1 | 3.9% | -0.1% | u | -12.8% | 4.1%
Oc1ccc(C=Nc2ccc3ncccc3c2)c(O)c1 | u | u | u | u | 6.31µM*
Cc1cc(NC(=O)c2ccc([N+](=O)[O-])o2)ccc1NC(=O)c1ccco1 | -3.2% | -1.0% | 4.1% | -20.1% | 14.1µM*
COc1ccc(/C=C/C(=O)Nc2ccc3nc(N4CCC(C)CC4)cc(C)c3c2)cc1OC | -6.3% | 1.3% | 13.3% | 3.55µM*[quencher] | 3.55µM*
Nc1cc2sc(-c3ccc(C(=O)O)cc3)nc2cc1Cl | -9.2% | 12.3% | 1.7% | -21.2% | u
Cc1cccc(NC(=O)C(=O)NCC(c2cccnc2)N2CCc3ccccc32)c1C (stereo unspecified) | u | -11.3% | -2.0% | 1.6% | 5.9%
COc1cccc(-n2c(-c3ccc(Cl)cc3)cc3c2CC(C)(C)CC3=O)c1 | -1.2% | 0.5% | -6.6% | -11.6% | -11.8%
Cc1cc2c(NC(=O)Nc3ccc(C(F)(F)F)cc3)cccc2nn1 | 3.6% | -6.7% | 28.2µM* | u | u

Assay outcomes deposited in PubChem BioAssay by National Center for Advancing Translational Sciences (NCATS).
